Bioassay records as filed in PubChem BioAssay.
An excerpt weighted towards active compounds, which were near 1.6% of everything screened.
KCNQ2 enhance = KCNQ2 (rat) channel potentiation; CHO-K1 KCNQ2, FluxOR thallium flux fluorescence; hits give high values; O88943; 310,000 tested, 0.54% active; B-score at 10 µM;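 active = fluorescence ratio B-score at least 3 SD of library B-scores, with initial fluorescence B-score within 3 of them, cut at about 5.3 in these data; same plate scores as AID 2156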;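 note: B-score of peak minus minimum over baseline fluorescence ratio after K+ and Tl+ stimulus; positive B-score means potentiation of KCNQ2 with more thallium influx and brighter signal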
Target sequence (O88943 whole entry, looked up): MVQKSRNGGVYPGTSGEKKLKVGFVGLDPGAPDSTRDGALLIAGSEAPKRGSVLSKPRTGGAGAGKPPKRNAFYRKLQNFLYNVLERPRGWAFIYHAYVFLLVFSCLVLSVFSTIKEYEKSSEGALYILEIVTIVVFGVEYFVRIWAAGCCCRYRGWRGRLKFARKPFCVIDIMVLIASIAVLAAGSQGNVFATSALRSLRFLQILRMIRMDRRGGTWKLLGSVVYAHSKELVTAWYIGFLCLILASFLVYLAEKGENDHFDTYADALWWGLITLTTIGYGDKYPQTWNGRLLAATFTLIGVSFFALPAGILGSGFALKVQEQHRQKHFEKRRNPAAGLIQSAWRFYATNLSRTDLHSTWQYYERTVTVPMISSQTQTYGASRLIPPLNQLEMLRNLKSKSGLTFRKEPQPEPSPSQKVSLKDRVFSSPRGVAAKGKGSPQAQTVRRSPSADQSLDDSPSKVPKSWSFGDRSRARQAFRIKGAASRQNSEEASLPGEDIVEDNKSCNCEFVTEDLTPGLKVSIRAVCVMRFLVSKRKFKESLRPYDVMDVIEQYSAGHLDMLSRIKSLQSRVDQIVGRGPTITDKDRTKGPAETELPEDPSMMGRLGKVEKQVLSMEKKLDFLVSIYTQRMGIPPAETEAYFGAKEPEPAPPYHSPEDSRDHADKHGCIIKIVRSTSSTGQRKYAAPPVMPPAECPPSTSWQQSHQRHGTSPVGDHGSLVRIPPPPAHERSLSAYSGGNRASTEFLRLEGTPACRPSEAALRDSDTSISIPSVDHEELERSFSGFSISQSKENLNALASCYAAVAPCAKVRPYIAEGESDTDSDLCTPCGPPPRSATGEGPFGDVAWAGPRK
KCNQ2 block = blocks the rat KCNQ2 potassium channel; 310,000 tested, 1.1% active; B-score at 10 µM; AID 2156; CHO-K1 KCNQ2, FluxOR thallium flux, 20 min; hits give low values;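 active = fluorescence ratio B-score at most minus 3 library SDs, with starting brightness B-score within 2 library SDs, cut at about -5.5 in these data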
Kir21 confirm = confirmation of mouse Kir2.1 potassium channel inhibitors; Tl flux remaining, % of negative control (hits give low values), % at 10 µM; Kir2.1-expressing cells, FluxOR thallium flux fluorescence; hits give low values; 2,300 tested, 41% active; shares compounds with KCNQ2 enhance;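 active = Primary-screen hit whose thallium flux fell at least 3 control SD below untreated wells in both duplicates, with normal baseline fluorescence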;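 note: 0% = blank wells without stimulus and 100% = stimulated no-compound controls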
HEK293 ctr = counter-screen for Kir2.1 inhibitors: effect in parental HEK293 cells | shares compounds with KCNQ2 enhance | FluxOR thallium flux fluorescence; 0% = unstimulated blank wells | FluxOR signal as % of negative control (100 = no effect), % at 10 µM | 2,300 tested, 19% active;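 active = dye signal at least 3 control SD above or below untreated wells in both duplicates, raw fluorescence within 3, either direction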;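 note: percent is based on the flux ratio of peak minus minimum fluorescence over baseline F0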
CHO-K1 Tl ctr = alters thallium flux in parental CHO-K1 cells, KCNQ2 counter-screen; shares compounds with KCNQ2 enhance; FluxOR thallium flux fluorescence; zero = vehicle mean+3SD, 100% = vehicle-minus-blank window; activity increase over 3SD of controls, % at 10 µM; 1,200 tested, 43% active; AID 2282;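 active = signal rise of at least 3 SD above the untreated control mean, in both duplicate wells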;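 note: counter screen of KCNQ2 potentiator hits so any rise reflects channel-independent effects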
KCNQ1 pot spec = tests whether KCNQ2 potentiators also act on human KCNQ1; shares compounds with KCNQ2 enhance; CHO KCNQ1 stable, FluxOR thallium flux fluorescence; beyond 3SD, as % of vehicle-control signal; activation over 3SD threshold, % at 10 µM; 1,200 tested, 28% active; AID 2283;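 active = fluorescence ratio rise of at least 3 SD of vehicle wells above their mean, in both replicate wells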;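 note: 0% = vehicle mean plus 3 SD and 100% = vehicle minus unstimulated blank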
KCNQ2 pot confirm = confirmation of rat KCNQ2 potassium channel potentiators; shares compounds with KCNQ2 enhance; CHO-KCNQ2 cells, FluxOR thallium flux fluorescence; potentiation, less the hit threshold, % at 10 µM; 1,200 tested, 68% active; AID 2287;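 active = fluorescence ratio rising 3 SD or more over the vehicle control mean in both replicates, plus primary screen hit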;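 note: peak minus minimum thallium fluorescence divided by baseline after K/Tl stimulus; 0% = vehicle mean plus 3 SD and 100% = vehicle minus unstimulated blank difference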
Kir21 spec = selectivity of KCNQ2 potentiators: effect on mouse Kir2.1; activity over 3SD threshold, % at 10 µM; 1,200 tested, 2% active; HEK293 Kir2.1, FluxOR thallium flux fluorescence; shares compounds with KCNQ2 enhance;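 active = fluorescence ratio rise of at least 3 SD above the vehicle-control mean, seen in both replicates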;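 note: 0% = vehicle mean plus 3 SD and 100% = vehicle minus no-stimulus blank window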
KCNQ2 W236L pot = potentiates the retigabine-insensitive rat KCNQ2 W236L mutant channel; shares compounds with KCNQ2 enhance; CHO KCNQ2-W236L, automated patch clamp current; current increase over 3SD of negative controls (%), hits give high values, % at 25 µM; 940 tested, 10% active; AID 2558;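 active = current increase at least 3 SD of the untreated controls above them in both duplicate recordings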
Starred values were filed as active, the others as inactive; i = inactive; nt = not tested or not shown.

SMILES	KCNQ2 enhance	KCNQ2 block	Kir21 confirm	HEK293 ctr	CHO-K1 Tl ctr	KCNQ1 pot spec	KCNQ2 pot confirm	Kir21 spec	others
O=c1cc(N2CCCCC2)c(-c2ccccc2)nn1Cc1ccccc1Cl	nt	i	nt	nt	nt	nt	nt	nt
COc1cccc(/C=N/NC(=O)c2ccc(N3CCCC3=O)cc2)c1	0.02	i	nt	nt	nt	nt	nt	nt
CC(C)CC(=O)/C=C/n1c(=S)oc2ccccc21	0.78	i	nt	nt	nt	nt	nt	nt
N#Cc1c(SCC(=O)Nc2nncs2)sc2c(O)cc(=O)[nH]c12	0.52	i	nt	nt	nt	nt	nt	nt
COC(=O)n1c(=S)oc2cc(Cl)ccc21	8.36*	i	i	i	27.5*	-18.0	-10.1	-26.5	KCNQ2 W236L pot=i
O=C(N/N=C/c1ccc(O)c(Br)c1)c1cc2c(ccc3ccccc32)o1	nt	i	nt	nt	nt	nt	nt	nt
CCCCNCc1cc(OCC)c(OCC)cc1Br	0.82	i	nt	nt	nt	nt	nt	nt
Clc1ccc2c(c1)-c1nnc(Br)n1-c1ccccc1S2	1.02	i	65.5%*	70.5%*	nt	nt	nt	nt
CCn1c2c(c(=N)c3c1CCC3)CCC2	nt	i	nt	nt	nt	nt	nt	nt
COc1ccc(S(=O)(=O)NCCSCc2ccco2)cc1Cl	0.75	i	58.0%*	i	nt	nt	nt	nt
Clc1ccc(SCc2nc3ccccc3[nH]2)cc1	nt	i	nt	nt	nt	nt	nt	nt
CCN(CC1CCCN(CCc2cccc(F)c2)C1)C(=O)c1cc2ccccc2o1 (stereo not given)	nt	i	nt	nt	nt	nt	nt	nt
COc1ccc(N2CC(C(=O)N[C@H](C(=O)NC(C)c3ccccc3)C(C)C)CC2=O)cc1 (stereo not given in full)	nt	i	nt	nt	nt	nt	nt	nt
O=C(c1ccco1)N1CCCN(Cc2nc(-c3ccc4c(c3)OCO4)no2)CC1	1.57	i	nt	nt	nt	nt	nt	nt
CCCC(=O)OCCNc1cc(Sc2nccn2C)c2nonc2c1[N+](=O)[O-]	nt	i	70.0%*	i	nt	nt	nt	nt
CCCN1C(=O)/C(=C/c2ccc(C)s2)NC1=S	14.7*	i	i	216.5%*	-5.9	-12.5	66.1*	-31.9	KCNQ2 W236L pot=i
CC(C)Cn1c(N)c(C(=O)COC(=O)Cc2cccc(C(F)(F)F)c2)c(=O)n(C)c1=O	nt	i	nt	nt	nt	nt	nt	nt
CC(C)CCNC(=O)c1ccc(CSCc2cccc(F)c2)o1	nt	i	nt	nt	nt	nt	nt	nt
CC(C)CCC(CCNCc1ccccn1)c1ccc2c(c1)OCO2 (stereo not given)	nt	i	57.0%*	i	nt	nt	nt	nt
CN(C(=O)CSc1ncnc2sc(-c3ccccc3)cc12)C1CCS(=O)(=O)C1 (stereo not given)	19.8*	i	i	448.0%*	0.0*	-19.0	76.3*	-20.9	KCNQ2 W236L pot=i
Cc1ccc(C(=O)Nc2nc3ccccc3c(=O)s2)cc1	6.07*	i	i	254.5%*	-14.0	-15.3	-2.5	-17.3
Cc1nn2c(NCCN(C)C)c3c(nc2c1-c1ccccc1)CCCC3	6.07*	i	nt	nt	-24.4	-13.4	-33.3	-63.8
CNC(=S)N(CCCN(C)C)Cc1cc2cc3c(cc2[nH]c1=O)OCCO3	nt	i	nt	nt	nt	nt	nt	nt
CCCn1c(=NC(=O)c2ccco2)c(C(=O)OCC)cc2c(=O)n3ccccc3nc21	0.09	i	nt	nt	nt	nt	nt	nt
COc1ccccc1CNC(=O)c1sccc1C	nt	i	nt	nt	nt	nt	nt	nt
SMILES	KCNQ2 enhance	KCNQ2 block	Kir21 confirm	HEK293 ctr	CHO-K1 Tl ctr	KCNQ1 pot spec	KCNQ2 pot confirm	Kir21 spec	others
CCN(CC)CCNc1ccc2nnc(CCNS(=O)(=O)c3ccc(C)cc3)n2n1	0.01	i	nt	nt	nt	nt	nt	nt
O=C(Nc1ccc(CSc2ccccc2)cc1)c1ccco1	6.94*	i	i	i	75.8*	-13.2	-1.5	-45.6	KCNQ2 W236L pot=i
COc1cc2ccc(=O)oc2c(CC=C(C)C)c1OC	0.11	i	nt	nt	nt	nt	nt	nt
CCN(CC)C(=S)NC(=O)c1ccc(OC)c(Br)c1	2.19	i	nt	nt	nt	nt	nt	nt
CC(C)(C)CN1CCN(Cc2cccnc2)CC1CCO (stereo not given)	0.87	i	nt	nt	nt	nt	nt	nt
Cc1ccc(C2C(C#N)=C(N)OC3=C2C(=O)CCC3)s1 (stereo not given)	6.48*	i	i	i	-4.3	3.7*	1.5*	-49.3	KCNQ2 W236L pot=i
Cc1ccc(NC(=O)NCC2CCN(Cc3cc(C)ccc3Cl)CC2)c(C)c1	4.81	i	nt	nt	nt	nt	nt	nt
CC(=O)N1CCOc2ccc(S(=O)(=O)N(C)c3ccc(C)cc3)cc21	nt	i	nt	nt	nt	nt	nt	nt
COc1ccc(CN2CCN(C3CCC3)CC2CCO)c(F)c1 (stereo not given)	13.1*	i	i	i	-13.0	-18.0	-7.9	-27.0
COc1ccc(CNCc2ccc3ccccc3c2)c(OC)c1	4.5	i	24.5%*	i	nt	nt	nt	nt
CC12CCC(=O)N1C(C(=O)O)Cc1c2[nH]c2ccccc12 (stereo not given)	nt	i	nt	nt	nt	nt	nt	nt
COc1cccc(NC(=O)CCC2CCN(C(=O)c3ccc(C(C)=O)s3)CC2)c1	nt	i	nt	nt	nt	nt	nt	nt
CC(C)C[C@H](NC(=O)[C@@H]1Cc2c([nH]c3ccccc23)C2c3ccccc3C(=O)N21)C(=O)N1CCC[C@@H]1C(=O)O (stereo not given in full)	nt	i	nt	nt	nt	nt	nt	nt
COc1ccc(OC)c(S(=O)(=O)NC(N)=NCCc2ccccc2OC)c1	nt	i	nt	nt	nt	nt	nt	nt
Cc1ccc(CNC(=O)C2CCCN(S(=O)(=O)N3CC(C)CC(C)C3)C2)cc1 (stereo not given)	nt	i	nt	nt	nt	nt	nt	nt
CCOC(=O)c1c(NC(=O)c2ccco2)sc2c1CCCCC2	2.35	i	nt	nt	nt	nt	nt	nt
O=C(COC(=O)c1cc(=O)[nH]c2ccccc12)Nc1nc(-c2ccccc2)cs1	nt	i	nt	nt	nt	nt	nt	nt
O=C1CN(S(=O)(=O)c2ccc(Br)cc2)c2ccccc2N1	nt	i	nt	nt	nt	nt	nt	nt
Fc1ccccc1CNCCC(Cc1ccccc1)c1ccc2c(c1)OCO2 (stereo not given)	nt	i	39.5%*	77.0%*	nt	nt	nt	nt
Oc1c(Br)cc(Br)cc1/C=N/c1nc2c(s1)CCCC2	8.7*	i	i	i	47.9*	-5.8	26.5*	-46.1	KCNQ2 W236L pot=4.4%*
COC(=O)C(Cc1ccccc1)NC(=O)CC(C)CC(=O)Nc1ccc(C)cc1 (stereo not given)	nt	i	nt	nt	nt	nt	nt	nt
CC/C(=N/NC(=O)c1ccc2c(c1)OCO2)c1ccccc1O	7.86*	i	i	i	-11.6	-20.0	16.4*	-31.1	KCNQ2 W236L pot=i
